Reference: PubChem BioAssay (Tox21)
Records with an inconclusive call do not appear. Entries that show only a call come without a potency. Some compounds were tested as several samples or in several runs, with calls that do not always agree. Active and inactive are the calls of the source. The call rests on the fitted dose curve; in most records, active means well fitted inhibition curve with a large enough effect in the repeat runs; inconclusive means weak or mixed curves; inactive means no such curve, though single readings can be large or run the other way.
Potency means the concentration at half of the fitted maximal effect.

Test: qHTS assay to identify small molecule antagonists of the thyroid receptor (TR) signaling pathway (AID 743065); further: nearly all actives have a fitted effect of over 55% in size
Conditions: GH3.TRE-Luc, T3-stimulated luciferase inhibition, 23.5 h; series mostly up to 70.3 µM; activity, negative = inhibition: at the top concentration
Text: U.S. Tox21 Program National Center for Advancing Translational Sciences [NCATS] NIH Chemical Genomics Center [NCGC] U.S. Environmental Protection Agency [EPA] National Institutes of Environmental Health Sciences [NIEHS] National Toxicology Program [NTP] U.S. Food and Drug Administration [FDA] Tox21 Assay Overview: Thyroid receptor (TR), a nuclear hormone receptor, plays an important role in development, proliferation, differentiation, metabolism, brain function, and cardiovascular system. […] To profile the Tox21 10K compound library in TR signaling, a cell-based GH3-TRE-Luc assay (GH3.TRE-Luc cell line, developed by the laboratory of Dr. Albertinka J. Murk, Wageningen University) was used to measure the inhibition of TR. GH3 (rat pituitary tumor) cells stably expressing a TR activity sensor consisting of two TR response elements and a luciferase reporter gene.
Tox21 Assay Protocol Summary: GH3.TRE-Luc cells were dispensed at 1500 cells/4 uL/well into 1536-well white solid bottom plates using a Multidrop Combi dispenser (Thermo Fisher Scientific Inc., Waltham, MA). After the assay plates were incubated at 37 C for 4 hours, 23 nL of library compound or DMSO controls was transferred to the assay plates by a pintool station (Kalypsys, San Diego, CA), followed by addition of 1 ul of T3 (1 nM, final concentration in the wells) to stimulate TR transactivation. The assay plates were incubated at 37 C for 23.5 h, and then 1 uL of CellTiter-Fluor reagent (Promega, Madision, WI) of measuring cytotoxicity was added to each well using a Bioraptr Flying Reagent Dispenser (FRD) workstation (Beckman Coulter, Indianapolis, IN, USA). The plates were incubated at 37 C and 5% CO2 for additional 30 min, and fluorescence intensity was measured by a ViewLux plate reader (PerkinElmer, Shelton, CT). For measuring luciferase reporter gene activity, 4 uL of ONE-Glo Luciferase Assay reagent (Promega) was added to each well using a Bioraptr FRD (Beckman Coulter), followed by 30 min incubation at room temperature. The luminescence intensity of plates was recorded by a ViewLux plate reader (PerkinElmer, Shelton, CT).
With `C[Si](C)(C)N[Si](C)(C)C` the Potency was “inactive”. For `OCCOCCOCCOCCOCCO`, the Potency was “inactive”. With `Cc1ccc(C(C)C)cc1` the Potency was “inactive”. With `CN=C(NC#N)NCCSCc1nc[nH]c1C` the Potency was “inactive”. With `CC(C)(CO)CO` the Potency was “inactive”. With `C=C(CC(=O)O)C(=O)O` the Potency was “inactive”. With `CCCCCC(C)=O` the Potency was “inactive”. With `CCCCCCC(=O)O` the Potency was “inactive”. With `C1CCCNCC1` the Potency was “inactive”. For `CCCCCCCCCCCC(=O)N(C)CC(=O)O`, the Potency was 59.2 µM (active) and the activity, negative = inhibition was 7.52% [at 8.44 µM] (inactive). For `Cc1cccc(C)c1[N+](=O)[O-]`, the Potency was “inactive”. For `Nc1cccc(N)n1`, the Potency was “inactive”. For `CCc1cccc(O)c1`, the Potency was “inactive”. In the case of `CCCN(CCC)C(=O)SCC`, the Potency is reported as “inactive”. For `Cc1ccc([N+](=O)[O-])cc1N`, the Potency was “inactive”. In the case of `CC1=CC(=O)CC(C)(C)C1`, the Potency is reported as “inactive”. With `C[n+]1ccn(CCO)c1` the Potency was “inactive”. With `Cc1cc(C)c(O)c(C)c1` the Potency was “inactive”. For `CN1Cc2c(N)cccc2C(c2ccccc2)C1` (stereo not given), the “activity, negative = inhibition” value was 0.0334% (inactive). In the case of `C=C1C[C@]23C[C@@]1(O)CC[C@H]2[C@@]12C=C[C@H](O)[C@@](C)(C(=O)O1)[C@H]2[C@@H]3C(=O)O`, the Potency is reported as “inactive”. In the case of `CCCCCCCCCCCCCC(=O)O`, the “activity, negative = inhibition” value is reported as -26.1% (inactive). For `CCCCCCCCO`, the Potency was “inactive”. In the case of `CC/C(C)=N/O`, the Potency is reported as “inactive”. For `CC1(C)C(=O)N(Cl)C(=O)N1Cl`, the Potency was “inactive”. For `CCCCC(=O)O`, the Potency was “inactive”. With `CCc1cccc(CC)c1N` the Potency was “inactive”. With `CCOC(=O)c1ccc(O)cc1` the Potency was “inactive”. In the case of `CC(=O)OC(C)(C)C1CC=C(C)CC1` (stereo not given), the Potency is reported as “inactive”. With `OCC(CO)(CO)CO` the Potency was “inactive”. In the case of `NC(N)=S`, the Potency is reported as “inactive”. For `O=C1C(N(CO)C(=O)NCO)N(CO)C(=O)N1CO` (stereo not given), the Potency was “inactive”. In the case of `NC(=O)NC(N)=O`, the Potency is reported as “inactive”. For `O=c1n(CCCN2CCN(c3cccc(Cl)c3)CC2)nc2ccccn12`, the Potency was “inactive”. For `CC(=O)c1nccs1`, the Potency was “inactive”. For `CC(C)c1ccc(C(C)C)cc1`, the Potency was “inactive”. With `O=C(Cl)c1ccc(C(=O)Cl)cc1` the Potency was “inactive”. In the case of `O=C(NCC1CCCCN1)c1cc(OCC(F)(F)F)ccc1OCC(F)(F)F` (stereo not given), the Potency is reported as 53.5 µM (active). In the case of `CC(=O)OC[C@H]1O[C@@](COC(C)=O)(O[C@H]2O[C@H](COC(C)=O)[C@@H](OC(C)=O)[C@H](OC(C)=O)[C@H]2OC(C)=O)[C@@H](OC(C)=O)[C@@H]1OC(C)=O`, the Potency is reported as “inactive”. With `CO[Si](CCCNCCN)(OC)OC` the Potency was “inactive”.
